The record followed here is PubChem BioAssay (EPA / NIEHS).

Active and inactive are the calls of the source. How the source made its calls: active means hit-call score of the fitted dose curve at least 0.9, where 1 is the maximum; inactive means score below 0.9.

Read-out in assay [1]: Tissue plasminogen activator (tPA), PLAT (gene 5327)
Kind of assay: BSK_BE3C_tPA: BioMAP Diversity Plus: BE3C Assay for Tissue plasminogen activator (tPA) Biomarker Activity (AID 2283041).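 On outcome: tPA level quantified by ELISA one day after compound addition.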 Particulars: primary human bronchial epithelial cells; actives raise or lower the signal. In outline: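 Using human lung primary bronchial epithelial cells, tPA was measured by ELISA 24 h after dosing; data fitted relative to DMSO.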

Read-out in assay [2]: Interleukin-8 (IL8), CXCL8 (gene 3576)
Nature of the assay: BSK_CASM3C_IL8: BioMAP Diversity Plus: CASM3C Assay for Interleukin-8 (IL8) Biomarker Activity (AID 2283042).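 Further: IL-8 protein level quantified by ELISA.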 Particulars: primary human coronary artery smooth muscle cells; actives raise or lower the signal.

Read-out in assay [3]: Human Leukocyte Antigen - DR isotype (HLADR), HLA-DRA (gene 3122)
Kind of assay: BSK_CASM3C_HLADR: BioMAP Diversity Plus: CASM3C Assay for Human Leukocyte Antigen - DR isotype (HLADR) Biomarker Activity (AID 2283043).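 Further: cell-surface HLA-DR protein level quantified by ELISA.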 Particulars: primary human coronary artery smooth muscle cells; actives raise or lower the signal.

Read-out in assay [4]: Macrophage colony-stimulating factor (MCSF), CSF1 (gene 1435)
Kind of assay: BSK_CASM3C_MCSF: BioMAP Diversity Plus: CASM3C Assay for Macrophage colony-stimulating factor (MCSF) Biomarker Activity (AID 2283044).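 Further: M-CSF protein amount quantified by ELISA after 24 h exposure.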 Particulars: primary human coronary artery smooth muscle cells; actives raise or lower the signal.

Read-out in assay [5]: Low-density lipoprotein receptor (LDLR), LDLR (gene 3949)
Nature of the assay: BSK_CASM3C_LDLR: BioMAP Diversity Plus: CASM3C Assay for Low-density lipoprotein receptor (LDLR) Biomarker Activity (AID 2283045).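 Further: LDLR protein level on the cell surface quantified by ELISA.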 Particulars: primary human coronary artery smooth muscle cells; actives raise or lower the signal.

Read-out in assay [6]: Monocyte Chemoattractant Protein-1 (MCP1), CCL2 (gene 6347)
Nature of the assay: BSK_CASM3C_MCP1: BioMAP Diversity Plus: CASM3C Assay for Monocyte Chemoattractant Protein-1 (MCP1) Biomarker Activity (AID 2283046).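 Further: MCP-1 level quantified by ELISA 24 h after dosing.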 Particulars: primary human coronary artery smooth muscle cells; actives raise or lower the signal.

A short description of assay [7]: BSK_CASM3C_Proliferation: Cell Proliferation Assessment in the BioMAP Diversity Plus: CASM3C Assay (AID 2283047).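 Further: sulforhodamine B total protein stain as relative cell number at 560 nm; sub-confluent cells exposed 48 h before staining; fitted both ways against DMSO so gain or loss of cell number.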 The note with it: primary human coronary artery smooth muscle cells.
Read-out in assay [8]: Monokine induced gamma interferon (MIG), CXCL9 (gene 4283)
Nature of the assay: BSK_CASM3C_MIG: BioMAP Diversity Plus: CASM3C Assay for Monokine induced gamma interferon (MIG) Biomarker Activity (AID 2283048).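 Further: MIG protein level measured by ELISA.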 Particulars: primary human coronary artery smooth muscle cells; actives raise or lower the signal.

Read-out in assay [9]: serum amyloid A (SAA), SAA1 (gene 6288)
Nature of the assay: BSK_CASM3C_SAA: BioMAP Diversity Plus: CASM3C Assay for serum amyloid A (SAA) Biomarker Activity (AID 2283049).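 Further: SAA protein level quantified by ELISA.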 Particulars: primary human coronary artery smooth muscle cells; actives raise or lower the signal.

Assay [10] can be described thus: BSK_CASM3C_SRB: Viability Assessment in the BioMAP Diversity Plus: CASM3C Assay (AID 2283050).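 Further: total protein by SRB staining as cytotoxicity measure in parallel cultures; cells exposed to compound for 24 h.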 Particulars: primary human coronary artery smooth muscle cells.
Read-out in assay [11]: Thrombomodulin, THBD (gene 7056)
Kind of assay: BSK_CASM3C_Thrombomodulin: BioMAP Diversity Plus: CASM3C Assay for Thrombomodulin Biomarker Activity (AID 2283051).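 Further: thrombomodulin protein level measured by ELISA 24 h after dosing.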 Particulars: primary human coronary artery smooth muscle cells; actives raise or lower the signal.

Read-out in assay [12]: Tissue Factor, F3 (gene 2152)
Kind of assay: BSK_CASM3C_TissueFactor: BioMAP Diversity Plus: CASM3C Assay for Tissue Factor Biomarker Activity (AID 2283052).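 Further: cell surface tissue factor protein level read by ELISA.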 Particulars: primary human coronary artery smooth muscle cells; actives raise or lower the signal.

Read-out in assay [13]: Interferon-gamma inducible Protein 10 (IP10), CXCL10 (gene 3627)
Kind of assay: BSK_hDFCGF_IP10: BioMAP Diversity Plus: hDFCGF Assay for Interferon-gamma inducible Protein 10 (IP10) Biomarker Activity (AID 2283053). Particulars: primary human foreskin fibroblasts; actives raise or lower the signal. The procedure, abridged: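 Chemical-treated human skin fibroblasts (primary) were sampled at 24 h for IP-10 by ELISA. Both increases and decreases relative to DMSO were scored.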

Read-out in assay [14]: Urokinase-type plasminogen activator receptor (uPAR), PLAUR (gene 5329)
Kind of assay: BSK_CASM3C_uPAR: BioMAP Diversity Plus: CASM3C Assay for Urokinase-type plasminogen activator receptor (uPAR) Biomarker Activity (AID 2283054).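 Further: cell-surface uPAR protein level quantified by ELISA.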 Particulars: primary human coronary artery smooth muscle cells; actives raise or lower the signal.

Read-out in assay [15]: Vascular cell adhesion molecule 1 (VCAM1), VCAM1 (gene 7412)
Kind of assay: BSK_CASM3C_VCAM1: BioMAP Diversity Plus: CASM3C Assay for Vascular cell adhesion molecule 1 (VCAM1) Biomarker Activity (AID 2283055).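 Further: VCAM-1 protein level quantified by ELISA on the cells.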 Particulars: primary human coronary artery smooth muscle cells; actives raise or lower the signal.

Read-out in assay [16]: Collagen III, COL3A1 (gene 1281)
Nature of the assay: BSK_hDFCGF_CollagenIII: BioMAP Diversity Plus: hDFCGF Assay for Collagen III Biomarker Activity (AID 2283056). Particulars: primary human foreskin fibroblasts; actives raise or lower the signal. In outline:
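ELISA read-out of collagen III from human skin fibroblast cultures sampled 24 h post-dosing. Values were derived by bidirectional fitting relative to the DMSO vehicle control.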

Read-out in assay [17]: Epidermal growth factor receptor (EGFR), EGFR (gene 1956)
Kind of assay: BSK_hDFCGF_EGFR: BioMAP Diversity Plus: hDFCGF Assay for Epidermal growth factor receptor (EGFR) Biomarker Activity (AID 2283057). Particulars: primary human foreskin fibroblasts; actives raise or lower the signal. In outline: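 Cell-based multiplexed assay in primary human foreskin fibroblasts. EGFR is read by ELISA 24 h after treatment and compared with DMSO controls.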

Read-out in assay [18]: Interleukin-8 (IL8), CXCL8 (gene 3576)
Nature of the assay: BSK_hDFCGF_IL8: BioMAP Diversity Plus: hDFCGF Assay for Interleukin-8 (IL8) Biomarker Activity (AID 2283058). The note with it: primary human foreskin fibroblasts; actives raise or lower the signal. The procedure, abridged: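 Cells used are human skin primary fibroblasts. Chemical is added, cultures run 24 h, then IL-8 is quantified by ELISA, and gain or loss versus DMSO control is fitted in both directions.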

The nature of assay [19]: BSK_hDFCGF_Proliferation: Cell Proliferation Assessment in the BioMAP Diversity Plus: hDFCGF Assay (AID 2283059).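 Further: curves fitted for both rise and fall of signal versus DMSO baseline.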 The note with it: primary human foreskin fibroblasts. The procedure, abridged: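 Steps: dose primary human dermal fibroblasts (foreskin); […] fix in 10% TCA; stain with 0.1% SRB; read 560 nm; fit gain or loss of signal against DMSO.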

Regarding `C=C(C)[C@H]1CC=C(C)C(=O)C1`, the outcome in [1], in assay [2], in assay [3], in [4], in assay [5] and in [6] was inactive. For the same compound, the result in assay [7], in assay [8], in [9], in assay [10], in assay [11] and in [12] was inactive. Moreover, the outcome in [13], in [14], in assay [15], in assay [16], in assay [17] and in assay [18] was inactive. Moreover, in assay [19], the outcome was inactive.

Regarding `c1ccc(Oc2ccccc2)cc1`, the outcome in assay [1], in assay [2], in assay [3], in assay [4], in [5] and in assay [6] was inactive. In addition, the result in assay [7], in assay [8], in assay [9], in [10], in assay [11] and in assay [12] was inactive. The result in [13], in assay [14], in assay [15], in [16], in assay [17] and in assay [18] was inactive. Moreover, the result in [19] was inactive.

In the case of `O=CN1CCOCC1`, the result in assay [1], in [2], in assay [3], in assay [4], in assay [5] and in assay [6] was inactive. Also, the result in [7], in [8], in assay [9], in assay [10], in [11] and in [12] was inactive. Besides, the result in assay [13], in assay [14], in assay [15], in assay [16], in assay [17] and in assay [18] was inactive. Further, in assay [19], the result was inactive.

As for `c1ccc(CCc2ccccc2)cc1`, the AC50 in assay [1] was 30.6 µM (active); in assay [3], 29 µM (active); in assay [4], 29.5 µM (active); in assay [5], 30.6 µM (active); in assay [6], 33.1 µM (active); in assay [9] it was 26.4 µM (active). The AC50 in assay [10] was 29.1 µM (active); in assay [12], 20 µM (active); in assay [13], 34.1 µM (active); in [14], 31.9 µM (active); in assay [15] it was 37.6 µM (active); in [16] it was 36.1 µM (active). Further, in [19], the AC50 was 13.8 µM (active). Besides, the outcome in assay [2], in [7], in [8], in [11], in [17] and in assay [18] was inactive.

On to `COc1cc(Cl)c(OC)cc1N`, for which the result in [1], in [2], in [3], in assay [4], in assay [5] and in [6] was inactive. Besides, the outcome in assay [7], in [8], in assay [9], in assay [10], in [11] and in assay [12] was inactive. Further, the result in assay [13], in [14], in assay [15], in assay [16], in assay [17] and in assay [18] was inactive. Moreover, the outcome in [19] was inactive.

In the case of `C=C(C)C(=O)OCCOCCOCCOC(=O)C(=C)C`, the outcome in assay [1], in assay [2], in assay [5], in assay [6], in assay [7] and in [8] was inactive. The outcome in assay [9], in assay [10], in assay [11], in assay [12], in assay [13] and in [14] was inactive. Moreover, the result in assay [15], in [16], in assay [17], in assay [18] and in [19] was inactive. Also, the AC50 in [3] is 0.0969 µM (active); in [4], 0.016 µM (active).
